Laboratory results reported in PubChem BioAssay (NCI).
This is part of a sample that, as a whole, favours compounds with a hit. Of some 79,000 tested, about 15% had one in any assay. Unmarked numbers belong to inactive results. Active and inactive are the calls of the source. Cut-off read from the data, not from the text of the source: active = growth inhibition above about 70%; inactive = the rest.

Key:
[1] = NCI Yeast Anticancer Drug Screen. Data for the rad50 strain (AID 155);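 note: 0% = growth of vehicle-only cultures of the same strain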; settings: S. cerevisiae rad50 strain growth inhibition, stronger effect = higher value
Procedure, shortened: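 DNA repair mutant yeast, compound exposure, growth read-out; inhibition is taken relative to vehicle.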

[2] = NCI Yeast Anticancer Drug Screen. Data for the mec2-1 strain (AID 157); settings: S. cerevisiae mec2-1 strain, stronger effect = higher value
Procedure, shortened: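 Each compound was tested on mec2-1 yeast, a strain altered in DNA damage repair or cell cycle control. Growth inhibition is reported relative to vehicle.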

[3] = NCI Yeast Anticancer Drug Screen. Data for the sgs1 mgt1 strain (AID 161);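 note: 0% = growth of cultures given vehicle only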; settings: S. cerevisiae sgs1 mgt1 strain, stronger effect = higher value
Procedure, shortened: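 Mutant yeast exposed to compound; growth scored against vehicle-only wells.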

[4] = NCI Yeast Anticancer Drug Screen. Data for the cln2 rad14 strain (AID 165);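 note: 0% = growth equal to vehicle treated cultures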; settings: S. cerevisiae cln2 rad14 strain, stronger effect = higher value
Procedure, shortened: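 Test compounds were added to cln2 rad14 yeast cultures; inhibition of growth was then determined by comparison with vehicle treatment.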

[5] = NCI Yeast Anticancer Drug Screen. Data for the bub3 strain (AID 167); settings: S. cerevisiae bub3 mutant strain, stronger effect = higher value
Procedure, shortened: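 In this screen, a yeast mutant lacking normal mitotic checkpoint function is challenged with compound. Relative growth versus vehicle gives the inhibition value.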

[6] = NCI Yeast Anticancer Drug Screen. Data for the mlh1 rad18 strain (AID 175); settings: S. cerevisiae mlh1 rad18 strain growth inhibition, stronger effect = higher value
Procedure, shortened: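 Inhibition values reflect reduced growth of mutant yeast versus vehicle-treated controls following compound exposure; the mutations affect DNA damage repair.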

[7] = at 5.0 µM (retest, dose inferred, filed as 0.5)
[8] = at 50.0 µM (retest, dose inferred, filed as 5.0)

Row | SMILES | growth inhibition [1, 7] | growth inhibition [1, 8] | growth inhibition ([1]; at 50.0 µM) | growth inhibition [2, 7] | growth inhibition [2, 8] | growth inhibition ([2]; at 50.0 µM) | growth inhibition [3, 7] | growth inhibition [3, 8] | growth inhibition ([3]; at 50.0 µM) | growth inhibition [4, 7] | growth inhibition [4, 8] | growth inhibition ([4]; at 50.0 µM) | growth inhibition [5, 7] | growth inhibition [5, 8] | growth inhibition ([5]; at 50.0 µM) | growth inhibition [6, 7] | growth inhibition [6, 8] | growth inhibition ([6]; at 50.0 µM)
1 | CN(C)N=Nc1ccc2[nH]c(=O)[nH]c2c1 | 16% | 18% | 53% | 5% | 9% | 38.8% | 16% | -18% | 12.6% | 13% | -54% | 29.1% | 14% | -11% | 74% (active) | 19% | 19% | 72.5% (active)
2 | O=C1OC(c2cccc(Cl)c2)=N/C1=C\C=C/c1ccccc1 | -3% | -10% | 14.1% | -27% | -15% | -7.9% | -8% | 1% | 17.6% | 19% | 21% | 11.8% | -1% | -10% | 11.9% | -16% | -39% | 3.9%
3 | Cc1ccc2sc(=S)sc2c1 | -2% | 32% | 59.5% | -3% | 53% | 25.4% | -2% | 40% | 40.4% | 0% | 77% (active) | 74.2% (active) | 7% | 65% | 95.3% (active) | -19% | 69% | 72.3% (active)
4 | COc1ccc(C2COc3cc(OC(C)=O)c(OC(C)=O)cc3C2)cc1 (stereo unspecified) | -1% | 93% (active) | 96.1% (active) | 2% | 95% (active) | 95.9% (active) | 1% | 93% (active) | 95% (active) | 4% | 93% (active) | 94.9% (active) | 24% | 96% (active) | 97.1% (active) | – | – | –
5 | Oc1ccc2ccccc2c1CNc1ccc2ccccc2c1 | 8% | 57% | 95.9% (active) | 10% | 15% | 98.7% (active) | 11% | 69% | 98.8% (active) | -1% | 18% | 97.8% (active) | 0% | 60% | 95.4% (active) | 12% | 67% | 98.5% (active)
6 | N=Nc1c(OC(=O)Nc2cccc(Cl)c2)[nH]c2ccccc12 | 36% | 99% (active) | 98.7% (active) | 14% | 99% (active) | 98.8% (active) | 28% | 99% (active) | 99% (active) | 15% | 99% (active) | 98.2% (active) | 1% | 99% (active) | 98.4% (active) | 33% | 99% (active) | 99.1% (active)
7 | O=C(OC12CCCCC1CCCC2)c1ccc([N+](=O)[O-])cc1 (stereo unspecified) | 28% | 98% (active) | 98% (active) | 29% | 99% (active) | 99.5% (active) | 32% | 99% (active) | 99.1% (active) | 11% | 99% (active) | 99.5% (active) | 33% | 99% (active) | 99.4% (active) | 44% | 98% (active) | 99.2% (active)
8 | OC(CCN1CCCCC1)(Cc1ccccc1)c1cccc(Cl)c1 (stereo unspecified) | 8% | 46% | 58.1% | 4% | 40% | 26.6% | 28% | 78% (active) | 73.1% (active) | 17% | 52% | 77.8% (active) | 15% | 62% | 50.9% | 17% | 64% | 60.3%
9 | CC1(C)CCC2(CC1)CC(=O)OC(=O)C2 | -159% | -162% | -3.9% | -50% | -54% | 18.5% | -64% | -62% | 6.6% | -59% | -59% | 27.8% | -71% | -82% | -3.4% | – | – | –
10 | COc1ccc(C2Oc3ccc(Cl)cc3C=C2[N+](=O)[O-])cc1 (stereo unspecified) | 99% (active) | 93% (active) | 80.4% (active) | 99% (active) | 95% (active) | 87.1% (active) | 99% (active) | 95% (active) | 82.5% (active) | 99% (active) | 93% (active) | 83.2% (active) | 99% (active) | 94% (active) | 84.4% (active) | – | – | –
